{"source": "paper PMC12136788", "binders": {"B1": {"name": "chr7:54825262:54825263:-_ENSG00000132432_ENST00000352861|hu_hu|hu_hu_hu_mus_False|58_58 (ssRNA)", "RNA": "GGGAGUUCUACAGUCCGACGAUCCUGCCGGCUGGGCUCCACAAACUGCAUUACCUGAUCCAUGUUUGUUGGAUGGCACACCUAAAACGUAGAGACACGUAGCUCAGGAGAGAACCGAGCCCAACGGAACCGGAAGCUGGCAACCAACAGAGGAUUGAGCAUCA"}, "B2": {"name": "chr2:148701057:148701058:-_ENSG00000115947_ENST00000542387|hu_hu|FALSE|FALSE (ssRNA)", "RNA": "GGGAGUUCUACAGUCCGACGAUCUGACCGCAGGUUUUUGCUGAUAUUGAAAUGCUUCUGUAGUACUUCUUGCACACUUCUAUCUUCUGAGAGAUACUGAACAUUUUCAUUCCACUUCUCAGCAAAAACCUUGUCUGGAAACUCCAACAGAGGAUUGAGCAUCA"}, "B3": {"name": "chr15:59961163:59961164:-_ENSG00000140299_ENST00000607373|hu_mus|FALSE|FALSE (ssRNA)", "RNA": "GGGAGUUCUACAGUCCGACGAUCGCCGACAUACUCCAUGGGAACAAGCUCUGCCAGCUCGGCCAAGUUAAAGACGUAUCUGAUCUUCUGACUGAACUUUGAACUGAUAAAUGGUCGUGUAACAGCCAGAAGUGUUCGGAUAAACAACAGAGGAUUGAGCAUCA"}, "B4": {"name": "6624775_6624895_1421_CDS_ENSMUSG00000041272_ENSMUST00000039987|mouse|control|control (ssRNA)", "RNA": "GGGAGUUCUACAGUCCGACGAUCGCUCGGAUGCAUGGCGGUGAGCUGAGGAGUCAUUCCUGGUUGUUGGUGAUAGUGAGAACUUAGGUACAGAGCUGAGUGGGCCUGGCUGGGCCCAUGGAAUACUGACGGCUUUGAGUUGACCAACAGAGGAUUGAGCAUCA"}, "B5": {"name": "chrX:35795285:35795286:-_ENSMUSG00000016534_ENSMUST00000061755|mus_mus|FALSE|FALSE (ssRNA)", "RNA": "GGGAGUUCUACAGUCCGACGAUCGAAAUUCAUCUCCCAUUCUGCAUAAAGGCAAGUACCCUUUGAAUCUGUCAAAUUAACUAUCAAUGCAUUGGACUGAACGGCUCCUAGGAACAGAAAGAUCAGGAUGAGCUUUGCGCCUUUCAACAGAGGAUUGAGCAUCA"}, "B6": {"name": "74470573_74471800_972_CDS_ENSMUSG00000021577_ENSMUST00000022062|mouse|control|control (ssRNA)", "RNA": "GGGAGUUCUACAGUCCGACGAUCGUUGAUGAGAAUCCCCCCCUCUCCACGACACCCUUCUGUGAUGAGGCAGCCAGCACCGUAUAUACCUGUGGGGUGGAACUGAACAAAUUCUAAGUCCUGGCAAGGCAAACCAGCCCUAGUCAACAGAGGAUUGAGCAUCA"}, "B7": {"name": "chr1:109605286:109605287:-_ENSG00000197780_ENST00000461096|hu_mus|hu_hu_hu_mus_True|18_98 (ssRNA)", "RNA": "GGGAGUUCUACAGUCCGACGAUCAAGUUUCAGAGUAUUCAGUGAUCACCUCUUUAAAUGCAAUUAUCCUUAUUAUAAGCUAAGCAGAAUAAUAAUUUAAUACCGUAAGUGAACUACCACAAAACCUUGAACCGCGAAAAUGGUCAACAGAGGAUUGAGCAUCA"}, "B8": {"name": "chr1:150192741:150192742:-_ENSG00000143401_ENST00000314136|hu_hu|FALSE|FALSE (ssRNA)", "RNA": "GGGAGUUCUACAGUCCGACGAUCUUAAUUAUGGGCUAAAAAUGACUAAUACAGUAAGCUUGAAUUUAAAAAAUUAAGUCUAAAUAAAUUGCUAGGGAAUUCCACAAUGGGAGUCAAUGAAAAUUUUUCUCUACAUACAAUAUGCAACAGAGGAUUGAGCAUCA"}, "B9": {"name": "chr1:150192741:150192742:-_ENSG00000143401_ENST00000314136|hu_hu|motif|central (ssRNA)", "RNA": "B8 RNA with U80G, A81G"}, "B10": {"name": "chr1:109605286:109605287:-_ENSG00000197780_ENST00000461096|hu_mus|hu_hu_hu_mus_True|18_38 (ssRNA)", "RNA": "GGGAGUUCUACAGUCCGACGAUCAAGUUUCAGAGUAACAUUCAGUAACCUCUUUAAAUGCAAUUAUCCUUAUUAUAAGCUAAGCAGAAUAAUAAUUUAAUACAUAGAGUGAACUACCACAAAACCUUGAACCGCGAAAAUGGUCAACAGAGGAUUGAGCAUCA"}, "B11": {"name": "chr3:160150142:160150143:+_ENSG00000113810_ENST00000344722|hu_hu|motif|central (ssRNA)", "RNA": "GGGAGUUCUACAGUCCGACGAUCAAAACCUGCCAUAAAUUCAUUAAGCCUUUGUUUCCGAAGAUCUUCAUAUGCCUGUCGGAAACUGUCUCUUUCAUAAGUAAUUUUGUCCAAUUCUGCUACCCGUUGCAAAUACAAUUCUUCCAACAGAGGAUUGAGCAUCA"}, "B12": {"name": "chr16:57198444:57198445:-_ENSMUSG00000022749_ENSMUST00000023431|mus_mus|motif|central (ssRNA)", "RNA": "GGGAGUUCUACAGUCCGACGAUCCCUAAAAGAAGCUGGCGUCUUACUACAGUAAUACUGAGCCAAAGAGAACAGGUCUUCGGUGUCUUCCAGAUUCAGGCUGGCCGGGGUACUUUCCAAAAAGCGGAUAACUUCUUCUUUGCUCAACAGAGGAUUGAGCAUCA"}, "B13": {"name": "chr22:36164377:36164378:-_ENSG00000100320_ENST00000405409|hu_hu|motif|central (ssRNA)", "RNA": "GGGAGUUCUACAGUCCGACGAUCACGGCCCUCUACCACGGUGCCGUGUAAUUUCUCCCUGGCCCUGUCUGCAUCAGCACGGUUCUCGAAAGUUACGAACCCGAAUCCCUUAGAGCCACGUUCAUUAAAGAUUAUUUCUACAUCCAACAGAGGAUUGAGCAUCA"}, "B14": {"name": "chr6:86333760:86333761:-_ENSG00000135316_ENST00000355238|hu_mus|hu_hu_hu_mus_True|98_108 (ssRNA)", "RNA": "GGGAGUUCUACAGUCCGACGAUCUUCUUCAAGAAUCUGUUCCUUGGUUUUACUCUUAGGAAUCGAGCCCACAAAAAGCCUAUUGUUGGCAACUGAGAUGCAGACACCAAUGUGCUUCCCGGAACGAAUUUCAUGAUUAUUAUACAACAGAGGAUUGAGCAUCA"}, "B15": {"name": "chr12:493273:493274:-_ENSG00000073614_ENST00000399788|hu_mus|hu_hu_hu_mus_False|58_108 (ssRNA)", "RNA": "GGGAGUUCUACAGUCCGACGAUCUUUUCUCUCUACCACAGGGAUCUUCAAUGUAGAUCCUUGAAGUUCCCAAAAUUUUGCUAGUUGAUCCAAGAAGUCCAAUCUUACUCUAGUCAUUGCCUCAAGUUCAUUCAGGCGCUGGACCAACAGAGGAUUGAGCAUCA"}, "B16": {"name": "chr2:117093540:117093541:+_ENSMUSG00000027349_ENSMUST00000028825|mus_hu|motif|central (ssRNA)", "RNA": "GGGAGUUCUACAGUCCGACGAUCCAUUGUAAUCGUUGUCUUGGGUGACAAAGCAUAACGCUUAGGCUGAUAAAUUCUUGCGGUAUCAUCUGUUUUUACCUUUGCUCUAUCAGACCAUCCAAAGGACUGUACAGUCACAUCUAACAACAGAGGAUUGAGCAUCA"}, "B17": {"name": "chr16:45382771:45382772:-_ENSMUSG00000022661_ENSMUST00000163230|mus_mus|mus_mus_mus_hu_True|8_28 (ssRNA)", "RNA": "GGGAGUUCUACAGUCCGACGAUCCUGGGUCAUGUUAUAAGACAAAUGGACAGGGAGGGCAUGCUUCUCAAAAAAUGUGAGCUAUUGUCUAAGACUAACAAUAUUUACUAAGUGCUAAAAAUAAGUUUUAAAUGGACGUUAAGACAACAGAGGAUUGAGCAUCA"}, "B18": {"name": "chr16:45382771:45382772:-_ENSMUSG00000022661_ENSMUST00000163230|mus_mus|mus_mus_mus_hu_True|1_28 (ssRNA)", "RNA": "GGGAGUUCUACAGUCCGACGAUCCUGGGUCAUGUUAUAAGACAAAUGGACAGGGAGGGCAUGCUUCUCAAAAAAUGUGAGCUAUUGUCUAAGACUAACAAUAUUUACUAAGUGCUAAAAAUAAGUUAAAUGAAUAAACAUUACCAACAGAGGAUUGAGCAUCA"}, "B19": {"name": "chr16:45382771:45382772:-_ENSMUSG00000022661_ENSMUST00000163230|mus_mus|mus_mus_mus_hu_True|28_28 (ssRNA)", "RNA": "B18 RNA with A137G, C138U, A139U, U140A, U141A, A142G, C143A"}, "B20": {"name": "chr16:45382771:45382772:-_ENSMUSG00000022661_ENSMUST00000163230|mus_mus|mus_mus_mus_hu_True|28_58 (ssRNA)", "RNA": "B18 RNA with G80A, U84C, G86C, A137G, C138U, A139U, U140A, U141A, A142G, C143A"}, "B21": {"name": "chr16:45382771:45382772:-_ENSMUSG00000022661_ENSMUST00000163230|mus_mus|mus_mus_mus_hu_True|28_98 (ssRNA)", "RNA": "GGGAGUUCUACAGUCCGACGAUCCUGGGUCAUGUUAUGGGCCCAAUGGACAGGGAGGGCAUGCUUCUCAAAAAAUGUGAGCUAUUGUCUAAGACUAACAAUAUUUACUAAGUGCUAAAAAUAAGUUAAAUGAAUAAGUUAAGACAACAGAGGAUUGAGCAUCA"}, "B22": {"name": "chr6:29491266:29491267:-_ENSMUSG00000012535_ENSMUST00000012679|mus_mus|FALSE|FALSE (ssRNA)", "RNA": "GGGAGUUCUACAGUCCGACGAUCGGGUUGGGCUCUACAUUAAAAGCAACUUUGACCCUGGCUAGUCCGGACUAUCAUCCCUAACCAUGAUAUAAGCAGACCAGGCUCCUUGUCUGGACAUUUCUAAAGGUGAACAGUUGGGGGCAACAGAGGAUUGAGCAUCA"}}, "note": "Changes are numbered by the printed parent chain. Whole data set: some 24,000 sequences, median “enrichment r” near 0.99, cut for the highest 2% near 3.7. Only a selection was taken, and the highest values are over-represented in it overall."}
{"biological_target": "T1, UNK ZnF1-3 (human, UniProt Q9C0B0 31-174)", "T1 sequence": "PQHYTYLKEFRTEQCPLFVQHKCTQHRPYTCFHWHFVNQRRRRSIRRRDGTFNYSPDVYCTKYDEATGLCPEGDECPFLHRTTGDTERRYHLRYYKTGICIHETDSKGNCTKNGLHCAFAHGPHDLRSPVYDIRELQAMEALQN", "assay": "nsRBNS (natural sequence RNA bind-n-seq); RBNS binding buffer (assumed for nsRBNS): 25 mM Tris pH 7.5, 150 mM KCl, 3 mM MgCl2, 0.01% Triton X-100, 500 ug/ml BSA, 20 U/ml SUPERase-In, 4 C; UNK is unkempt and MSI1 is Musashi-1; names of the RNAs are library labels; protein concentration not given here; high values mean tight binding", "units": {"binding signal": "enrichment R"}}
{"binder": "B1", "binding signal": 1.08}
{"binder": "B2", "binding signal": 0.287}
{"binder": "B3", "binding signal": 0.638}
{"binder": "B4", "binding signal": 1.32}
{"binder": "B5", "binding signal": 1.22}
{"binder": "B6", "binding signal": 1.28}
{"binder": "B7", "binding signal": 0.885}
{"binder": "B8", "binding signal": 4.88}
{"binder": "B9", "binding signal": 6.83}
{"binder": "B10", "binding signal": 0.848}
{"binder": "B11", "binding signal": 1.2}
{"binder": "B12", "binding signal": 1.25}
{"binder": "B13", "binding signal": 0.844}
{"binder": "B14", "binding signal": 1.34}
{"binder": "B15", "binding signal": 0.801}
{"binder": "B16", "binding signal": 0.494}
{"binder": "B17", "binding signal": 5.08}
{"binder": "B18", "binding signal": 3.32}
{"binder": "B19", "binding signal": 11.4}
{"binder": "B20", "binding signal": 3.92}
{"binder": "B21", "binding signal": 8.35}
{"binder": "B22", "binding signal": 0.897}
